PubChem BioAssay AID652105 (National Center for Advancing Translational Sciences (NCATS), 2013)
Screen size: about 330,000 compounds; about 4,100 (1.2%) were called active. Roughly 2% stayed inconclusive and do not appear here. Rule for the calls: active = max response of -50% or lower; inconclusive = between -30% and -50%; inactive = -30% or higher. The entries come from a sample that favours actives as a whole.

What follows are molecules tested against Phosphatidylinositol 5-phosphate 4-kinase type-2 alpha (Homo sapiens) (UniProt P48426) (assay: qHTS for Inhibitors of phosphatidylinositol 5-phosphate 4-kinase (PI5P4K)). Conditions: PI5P4Kalpha enzyme, ADP-Glo luminescence, 60 min; active compounds read low.
Description: In addition to finding PI5P, we discovered the type II phosphatidylinositol 5-phosphate 4-kinase (PI5P4K) family (alpha, beta, gamma isoforms) that catalyze the conversion of PI5P to PI(4,5)P2. Alternatively, PI(4,5)P2 can also be synthesized through phosphatidylinositol-4-phosphate (PI4P) by the type I phosphatidylinositol 4-phosphate 5-kinases (PI4P5K). These PI5P4K enzymes therefore represent one way by which cells can regulate endogenous PI5P levels and play important roles in insulin signaling and in stress responses.
This proposal aims to identify and optimize specific modulators of human PI5P4K, phosphatidylinositol-5-phosphate 4-kinase (Type II PIPK), a family of kinases that regulate AKT signaling and tumor cell growth. In this project we aim to identify inhibitors of human PI5P4K using a quantitative high-throughput screening approach against the MLSMR containing ~400,000 small molecules.
NIH Chemical Genomics Center [NCGC]
NIH Molecular Libraries Probe Centers Network [MLPCN]
Assay Submitter (PI): Atsuo Sasaki, Beth Israel Deaconess Medical Center
2 microL of PI5P4Kalpha/substrate buffer (columns 1-2, 5-48) are dispensed into Greiner white solid bottom 1536-well assay plates; column 3 receives only PI5P4Kalpha buffer as 0x substrate controls; column 4 receives only substrate buffer as 0x PI5P4Kalpha controls. Final assay buffer consists of 0.038 M HEPES pH 7.4, 0.28 mM EGTA, 0.1% CHAPS, and 5% DMSO (final concentration). Compounds are then transferred via Kalypsys pin tool equipped with 1536-pin array (10 nL slotted pins, V&P Scientific, San Diego, CA). Following addition of compound, 1 microL of ATP (5 microM final concentration, all columns) is added to initiate the reaction. ATP is diluted in an assay buffer consisting of 0.02 M HEPES pH 7.4, 60 mM MgCl2, 15 microM ATP, and 0.1% CHAPS. The plates are then incubated at room temperature for 60 minutes. ADP-Glo reagent 1 is added (2 microL) and plates incubated for 45 minutes, before ADP-Glo reagent 2 (4 microL) is added and plates incubated for 30 minutes. They are then transferred to a ViewLux high-throughput CCD imager (PerkinElmer) wherein single end-point measurements of luminescence are acquired using a clear filter.
% is set by controls: 0 for no effect and ±100 for the full control effect.
Note: value at the top dose of about 77 µM.

Chain of Phosphatidylinositol 5-phosphate 4-kinase type-2 alpha (Homo sapiens) (P48426 whole entry, looked up, canonical isoform): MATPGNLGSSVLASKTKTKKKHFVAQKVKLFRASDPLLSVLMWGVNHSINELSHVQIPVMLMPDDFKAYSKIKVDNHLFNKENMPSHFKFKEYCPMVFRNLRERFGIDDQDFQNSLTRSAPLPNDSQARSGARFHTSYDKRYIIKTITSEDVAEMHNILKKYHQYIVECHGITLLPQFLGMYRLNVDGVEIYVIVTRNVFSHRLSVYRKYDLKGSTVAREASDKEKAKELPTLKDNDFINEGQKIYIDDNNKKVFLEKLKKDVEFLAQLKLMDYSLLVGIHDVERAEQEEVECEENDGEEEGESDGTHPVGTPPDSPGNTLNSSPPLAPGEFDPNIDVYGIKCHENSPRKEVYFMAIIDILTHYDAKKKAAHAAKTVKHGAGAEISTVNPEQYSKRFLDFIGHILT

Max response, inactive:
CCCS(=O)(=O)NC(=O)C1(C)CCCN(C(=O)c2cccs2)C1 (stereo not drawn) 5.25%
CCCOc1ccc(F)cc1-c1cc(C(=O)NCc2ccc(F)cc2)[nH]n1 3.63%
CC(C)C[C@H]1CN([C@@H](Cc2ccccc2)CN2CCC[C@@H]2CN2C(=O)C(=O)NC[C@@H]2Cc2ccc(O)cc2)C(=O)C(=O)N1CCc1ccccc1 -1.65%
Cc1ccc(NC(=O)CC2S/C(=N/N=C3\CCCc4ccccc43)NC2=O)cc1 (stereo not drawn) 27.6%
COC(=O)/C=C\C(=O)Nc1cccc([N+](=O)[O-])c1 -26.6%
COc1ccc(Br)cc1/C=N/NC(=O)c1cccc(S(=O)(=O)N2CCOCC2)c1 -4.11%
CCc1nc2c(OCc3ccc(Cl)cc3Cl)cccn2c1N(C)C(=O)C(C)C 2.81%
COc1cc(NC(=O)COc2ccccc2Cl)ccc1NC(=O)C(C)C -11.3%
CC(=O)OCC(C)n1c(=O)c2ccccc2n1C(C)=O (stereo not drawn) -0.324%
CC(C)c1cccc(-c2csc(C(O)c3ccccc3)n2)c1 (stereo not drawn) 28.3%
COc1ccc(CC(N)c2csc(NC(=O)Nc3ccc(C(C)C)cc3)n2)cc1 (stereo not drawn) -8.9%
CC1=C(C(=O)N2CCOCC2)CC(CC(=O)NCCCN(C)C)C(=O)N1Cc1ccc(C(C)(C)C)cc1 (stereo not drawn) 1.54%
CN(C)[C@@H]1C(=O)C(C(N)=O)=C(O)[C@@]2(O)C(=O)C3=C(O)c4c(O)ccc(Cl)c4[C@@H](O)[C@H]3C[C@@H]12 -11.8%
Nc1cccc(-c2cncc(N3CCN(Cc4ccccn4)CC3)n2)c1 -6.48%
CCCCn1nnnc1C(c1cccc(OC)c1OC)N1CCN(C/C=C/c2ccccc2)CC1 (stereo not drawn) 0.353%
COC(=O)c1c(C)[nH]c(C)c1-c1ccc([N+](=O)[O-])cc1 8.82%
O=C1CSC(=S)N1c1ccc(O)cc1 -3.72%
Cc1csc(NC(=O)Nc2ccccc2[N+](=O)[O-])n1 3.76%
CN1CCN(C(=O)c2ccc(-c3cc4nc(NCc5cccnc5)n(C)c(=O)c4s3)cc2)CC1 2.18%
COCCCNC(=O)c1cccc2c(-c3ccc(O)c(OC)c3)coc12 4.94%
CN(C)c1cc(-c2ccc(F)cc2)oc(=O)c1Cl -9.22%
Cc1ccc(NC2(C#N)C(=O)Nc3ccccc32)cc1 (stereo not drawn) -2.41%
CNc1cc(-c2c(OC)cccc2OC)ncn1 3.83%
COCc1cccc(-c2csc(C(O)c3ccc(F)cc3)n2)c1 (stereo not drawn) 0.323%
O=C(COC(=O)Cc1ccc(Cl)cc1Cl)NCc1ccco1 0.392%
CC(C)C[C@H]1CNC(=O)C(=O)N1C[C@H]1CCCN1C[C@H](Cc1ccc(O)cc1)N1C[C@H](CC(C)C)N(CC2CCCCCC2)C(=O)C1=O -0.421%
COc1cccc(NC(=O)CN(C)C(=O)c2cc(Cl)nc3ccccc23)c1 0.592%
NC(Cc1ccc(F)cc1)c1csc(Nc2nncc3ccccc23)n1 (stereo not drawn) -1.97%
COc1ccc(CCCNC(=O)C2Cc3c(-c4cccc(C(N)=O)c4)ccnc3O2)cc1 (stereo not drawn) -10.3%
CC(C)CNC(=O)C1(C)CCCN1C(=O)CSc1ccccc1 (stereo not drawn) -2.54%
COc1ccc(/C=C(\C#N)C(=O)OCC(=O)N(C)C2CCS(=O)(=O)C2)cc1 (stereo not drawn) 4.63%
CC(=O)c1ccc(S(=O)(=O)N2CCC(Oc3ccc(-n4cnnn4)cc3)CC2)cc1 -1.39%
O=C(Nc1cc(Br)ccc1F)c1nc[nH]c1C(=O)NCc1ccccc1 32.1%
Cc1cc2nc(-c3ccc(Cl)cc3)c(Cc3cccc(F)c3)n2c(C)c1Br -6.22%
O=[N+]([O-])c1cccc(/C([O-])=C(/C(=S)Nc2ccccc2F)[n+]2ccccc2)c1 -1.12%
Cc1ccc(C2=N/C(=C\c3ccc(OS(=O)(=O)c4ccc(C)cc4)cc3)C(=O)O2)cc1 -1.18%
COc1cc(O)c2c(=O)c3c(O)c(O)ccc3oc2c1OC -7.12%
O=C(NC1=CC(=O)c2ccccc2C1=O)c1ccccc1 -2.02%
CCC(C(=O)NC(C)(C)C)n1c(-c2ccccc2)nc2ccccc21 (stereo not drawn) 1.82%
O=[N+]([O-])c1ccc(C=NN=Cc2ccc([N+](=O)[O-])cc2)cc1 -4.59%
Cc1cccnc1C(NC(=O)C1CCN(Cc2ccc(Cl)c(Cl)c2)CC1)c1ccc(Cl)cc1 (stereo not drawn) 13.1%
CC1(C(=O)NCc2ccc3c(c2)OCO3)CCN1C(=O)Cc1cccc2ccccc12 (stereo not drawn) 1.27%
OC[C@@H]1CN(Cc2ccc3c(c2)OCO3)C[C@H](n2cnc3c(NCc4ccco4)ncnc32)O1 -4.15%
C#Cc1ccc(NC(=O)C2(C)CCN2C(=O)Cc2ccc(-c3ccccc3)cc2)cc1 (stereo not drawn) 26.3%
CC1(C(=O)NS(=O)(=O)c2ccccc2)CCN1C(=O)C1CCCCC1 (stereo not drawn) 0.69%
Cc1cc(Cl)ccc1-c1nc(NCCN(C)C)nc2ccsc12 2.25%
CC(=O)Oc1ccc(Cn2c(C)c(C(=O)NCc3ccc(C#N)cc3)sc2=O)cc1 2.41%
COc1ccc(-c2cc(=O)c3c(O)cc(O[C@@H]4O[C@H](CO[C@@H]5O[C@@H](C)[C@H](O)[C@@H](O)[C@H]5O)[C@@H](O)[C@H](O)[C@H]4O)cc3o2)cc1O 0.0751%
CN1C(=O)/C(=C/c2ccco2)SC1=Nc1cccc(C(=O)O)c1 -16.9%
COc1cc2c(C(=O)O)c(C)n(C)c2c2ccccc12 -2.64%
C#CCOCCOCCOCCNc1nc(N2CCN(C(=O)[C@H](C(C)C)n3cc(CCO)nn3)CC2)nc(N2CCN(C(=O)[C@H]([C@@H](C)CC)n3cc(CCCN=C(N)N)nn3)CC2)n1 -3.39%
CCCNC(=O)C1(C)CCN(Cc2ccc(Cl)c(Cl)c2)C1 (stereo not drawn) 6.81%
NC(c1csc(NC(=O)Nc2cccc(C(F)(F)F)c2)n1)C1CCCCC1 (stereo not drawn) 10.5%
Cc1cccc(-c2cnc(C(O)c3ccc4ccccc4c3)[nH]2)c1 (stereo not drawn) -4.33%
Nc1c(NCCc2ccccc2)c2ccccc2oc1=O -0.531%
COc1cccc(CNC(=O)COC(=O)CN2C(=O)NC3(CCCCC3C)C2=O)c1 (stereo not drawn) -4.41%
COC(=O)[C@@]12C[C@@H](CC(=O)NCCCCc3ccccc3)C(=O)N(Cc3ccccc3)C1=CCC(C)(C)C2 14.2%
CN1OC[C@@H]2CN(S(=O)(=O)c3cccc(C(F)(F)F)c3)[C@H](c3ccc(-c4cc5ccccc5o4)cc3)C[C@@H]21 4.81%
COc1cccc(-c2ccc3c(c2)N(Cc2ccccc2OC)C(=O)C(C)S3)c1 (stereo not drawn) 20.2%
Cc1cccc(C)c1-n1nnnc1C1(C)CCC(=O)N1CCOc1ccccc1 (stereo not drawn) 6.34%
CC1(C(=O)NCc2ccccc2)CN(S(C)(=O)=O)CC(=O)N1CC(F)(F)F (stereo not drawn) -7.01%
CC(C)c1cc(Cn2c3ccccc3c(=O)n2C(C)Cn2cc(C3CC3)nn2)on1 (stereo not drawn) -4.48%
COC(=O)c1sc(NC(=O)COC(=O)C2CCC2)c(C(=O)OC)c1C 16.3%
O=C(O)c1ccc2c(=O)n3c(nc2c1)/C(=C/c1ccc(Cl)c([N+](=O)[O-])c1)CC3 -16.4%
C[C@H]1CN([C@@H](C)CO)C(=O)c2cc(C3=CCCCC3)cnc2O[C@@H]1CN(C)C(=O)Cc1ccccc1 -2.83%
CC1=NN(c2ccc(Cl)c(C(=O)O)c2)C(=O)/C1=C/c1ccc(-c2ccccc2[N+](=O)[O-])o1 -9.29%
CC(=O)c1c(C)[nH]c(=S)c(C#N)c1-c1ccc(F)cc1 -20.4%
N#C/C(=C(/O)COC(=O)COc1ccc(Cl)cc1)c1nc2ccccc2[nH]1 -17%

Max response, active:
O=C(c1cc2c(s1)CCC2)N1CCN(c2ccccc2)CC1 -53%
COc1cc(/C=C2/C(=O)NN(c3cccc(Cl)c3)C2=O)cc(Br)c1O -54.1%
O=C(COC(=O)CCC(=O)c1cccs1)NCc1ccco1 -63%
NC1=CC(=O)C(=O)c2cccnc21 -50.3%
CC1=C(C(=O)OC(C)(C)C)C(c2ccc(Br)cc2)NC(=O)N1CCCC(=O)O (stereo not drawn) -68.2%
O=C(N/N=C/c1ccco1)c1ccc(C(=O)N/N=C/c2ccco2)o1 -70.9%
N#CCC(=O)Nc1ccc(C(=O)OCC(=O)Nc2sc3c(c2C#N)CCCC3)cc1 -64.2%
CC(C)c1ccc(Nc2nnc(SCC(=O)c3nnc(-c4ccccc4)o3)s2)cc1 -79.1%
Cc1ccc(N=C2NC(=O)/C(=C/C=C/c3ccco3)S2)cc1C -76.1%
CC(CNC(=O)c1ccc(Br)o1)NC(=O)c1ccc(Br)o1 (stereo not drawn) -54.6%
O=C(CNC(=O)C1COc2ccccc2O1)N/N=C/c1cc(Br)c(O)c(Br)c1 (stereo not drawn) -78.5%
Cc1cc(NC(=O)Nc2ccccc2[N+](=O)[O-])no1 -55.9%
COc1c(O)cc2oc(-c3ccc(O)c(O)c3)cc(=O)c2c1O -59.1%
COc1ccc(C(=O)Nc2ccccc2C(=O)N/N=C/c2ccc(O)c(OC)c2)cc1 -50.7%
O=C(/C=C(O)/C=C/c1ccc(O)cc1)/C=C/c1ccc(O)cc1 -59.8%
O=C1CC(c2ccccc2)=NN1c1ccc([N+](=O)[O-])cc1 -52.7%
CCS(=O)(=O)C1=NSC2=NC(=O)/C(=C\c3ccc(OS(=O)(=O)c4ccccc4)cc3)C(=N)N21 -73.6%
O=C1NN(c2ccccc2)C(=O)/C1=C/c1ccc(-c2cccc(C(=O)O)c2)o1 -59.1%
Fc1ccc(COc2cccc(-c3n[nH]c(=S)o3)c2)cc1 -51.9%
COc1ccc(OCc2n[nH]c(=S)n2N)cc1 -58.2%
